Results reported in article PMC4336329 (PLoS ONE, 2015).
About 14,000 (4.5%) of roughly 310,000 compounds showed an effect of 50% or more. Effects have a minus sign here. The full list was thinned out, with strong results kept by preference.

molecular target: human ether-à-go-go-related gene (hERG) potassium channel (human, UniProt Q12809); assay: primary screen, population patch clamp on CHO cells stably expressing hERG; higher = less effect of the substance
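Also: peak tail current of the secondary pulse compared with the same well before compound.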

Chain of human ether-à-go-go-related gene (hERG) potassium channel (Q12809 whole entry, looked up): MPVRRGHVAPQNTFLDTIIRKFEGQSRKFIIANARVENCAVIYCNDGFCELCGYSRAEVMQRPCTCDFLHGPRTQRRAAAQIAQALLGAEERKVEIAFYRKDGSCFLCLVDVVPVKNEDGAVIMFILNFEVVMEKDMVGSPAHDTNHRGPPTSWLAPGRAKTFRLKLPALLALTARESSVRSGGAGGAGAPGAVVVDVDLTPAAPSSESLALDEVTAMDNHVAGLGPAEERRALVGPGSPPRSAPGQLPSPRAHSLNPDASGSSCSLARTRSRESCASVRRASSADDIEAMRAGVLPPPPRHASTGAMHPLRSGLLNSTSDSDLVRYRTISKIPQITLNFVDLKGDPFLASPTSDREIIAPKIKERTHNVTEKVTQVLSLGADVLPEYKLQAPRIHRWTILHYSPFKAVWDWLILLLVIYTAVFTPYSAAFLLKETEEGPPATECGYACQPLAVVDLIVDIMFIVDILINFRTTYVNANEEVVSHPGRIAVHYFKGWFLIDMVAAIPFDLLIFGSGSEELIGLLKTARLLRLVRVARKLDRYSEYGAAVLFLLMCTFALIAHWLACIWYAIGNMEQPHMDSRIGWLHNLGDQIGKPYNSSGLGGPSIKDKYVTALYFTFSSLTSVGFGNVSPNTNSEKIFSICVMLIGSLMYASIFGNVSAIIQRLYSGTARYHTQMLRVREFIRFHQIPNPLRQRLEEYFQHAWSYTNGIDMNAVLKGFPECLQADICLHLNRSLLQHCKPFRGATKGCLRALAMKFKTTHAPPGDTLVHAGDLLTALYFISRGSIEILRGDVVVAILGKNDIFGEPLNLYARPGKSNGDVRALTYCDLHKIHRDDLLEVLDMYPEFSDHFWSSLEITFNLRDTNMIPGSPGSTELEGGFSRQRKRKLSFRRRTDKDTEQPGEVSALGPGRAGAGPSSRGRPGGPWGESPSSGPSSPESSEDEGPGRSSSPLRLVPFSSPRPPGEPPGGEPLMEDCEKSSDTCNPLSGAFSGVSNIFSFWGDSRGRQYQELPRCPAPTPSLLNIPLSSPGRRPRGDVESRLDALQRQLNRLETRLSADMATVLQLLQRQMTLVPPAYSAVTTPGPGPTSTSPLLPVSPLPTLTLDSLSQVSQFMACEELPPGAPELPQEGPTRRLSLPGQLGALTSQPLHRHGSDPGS

Compound	hERG current change (%, negative = inhibition) at 10uM [%]
O=C(CSc1nccn(-c2ccc(Br)cc2)c1=O)NC1CCCC1	13.7
O=C(C1=C[C@@H](C2CC2)C[C@@H](OCCCCO)O1)N1CCN(Cc2ccc3c(c2)OCO3)CC1	-11.1
Cc1ccc(-c2cc(-c3ccccc3)cc(-c3ccccc3)[n+]2-c2ccccc2)cc1.[O-][Cl+3]([O-])([O-])[O-]	-82.1
Cc1cn(-c2ccc(Br)cc2)[nH]c1=O	8.3
O=C1N=C(N2CCOCC2)S/C1=C/c1ccc(-c2ccc(F)cc2)o1	2.43
CCOc1cc(C(=S)N2CCOCC2)ccc1OS(=O)(=O)c1ccccc1[N+](=O)[O-]	8.98
COC(=O)c1ccc(N2CCN(CC(=O)c3ccc(-c4ccccc4)cc3)CC2)c([N+](=O)[O-])c1	8.75
Cc1cnc(NC(=O)CN2CCN(c3ccccc3F)CC2)s1.Cl	12.2
COc1ccc(C(=O)CSc2ccc3nnc(-c4cccnc4)n3n2)cc1	-70.3
CC(=O)Nc1ccc(S(=O)(=O)N[C@@H](C)C(=O)Nc2ccc(N3CCOCC3)cc2)cc1	15.1
CCOC(=O)N1CCN(C(=O)c2cc3cc(OC)c(OC)cc3[nH]2)CC1	5.96
CCOC(=O)c1cnc2ccc(OC)cc2c1NCCN1CCOCC1	-48.5
CCOc1ccc(S(N)(=O)=O)cc1-c1nc2c(C(C)(C)C)nn(C)c2c(=O)[nH]1	10.9
CCCn1c(N)c(C(=O)CSc2nnc(Cc3cccs3)n2C2CC2)c(=O)n(C)c1=O	-0.534
CC(=O)c1cccc(NC(=O)CCCNC(=O)c2ccc(Cl)cc2)c1	2.99
Cc1cc(=O)c2cc(Br)ccc2[nH]1	8.12
N#C/C(=C/c1ccc(Sc2nc3ccccc3[nH]2)o1)c1cccc(Br)c1	21.3
CN(C)CCCN(C(=O)c1ccc(S(=O)(=O)N(C)C)cc1)c1nc2cc3c(cc2s1)OCO3.Cl	15.5
O=C(COc1ccccc1)N1CCN(Cc2c[nH]c3ccccc23)CC1	-47.4
CC(=O)N1CCN(C(=O)c2oc3ccccc3c2C)CC1	8.84
O=C(C1CCN(c2nc(-c3ccccc3)nc3c2CCC3)CC1)N1CCCC1	-35.8
Cc1nc(SCC(=O)Nc2cccc(C(=O)O)c2)n[nH]1	24.9

Compound	hERG current change (%, negative = inhibition) at 10uM [%]
NC(=O)C1(NC(=O)[C@@H]2CC3(CC(c4cccc(NC(=O)[C@@H]5CCC(=O)N5)c4)=NO3)CN2C(=O)c2ccccc2)CC1 (stereo partly drawn)	1.96
CCCN(CCC)CCNC(=O)c1cc2c(C)nc3ccccc3c2o1	-29.7
O=C(CCN1CCc2ccccc2C1)Nc1ccccc1	-24.2
COc1ccc2c(Cl)c(-c3nnc4n3CCCCC4)sc2c1	-51.2
Cc1cccn2c(=O)nc(SCC(=O)Nc3ccc4c(c3)OCO4)nc12	-5.58
O=C(CSc1nnc2c(Cl)cc(C(F)(F)F)cn12)NCc1ccc(F)cc1	-4.27
O=C(CSc1nnc(-c2cccs2)o1)N1CCCc2ccccc21	3.02
CCCCCCCN1CCC(=O)N(CCO)CC1	-54.3
COc1cc(/C=C/C(=O)O)cc(S(=O)(=O)Nc2ccc3cn[nH]c3c2)c1OC	9.74
CCOC(=O)c1cc(-c2ccccc2)nc2c1c(C)nn2-c1ccccn1	-6.42
Cc1ccc(C(=O)NC(=S)Nc2ccc(N3CCN(C(=O)c4ccco4)CC3)cc2)cc1	17.1
Cc1nc2nc(C)c(CCC(=O)N3CCN(c4ccccc4)CC3)c(C)n2n1	-56.2
COc1ccc(C2(c3ccc(OC(C)=O)cc3OC(C)=O)CC(c3ccccc3)NC(=S)N2)cc1 (stereo not drawn)	-50.2
O=C(Cc1c(F)cccc1Cl)NCCc1c[nH]c2ccccc12	8.99
Cc1ccc(/C(O)=C2/C(=O)C(=O)N(c3ccccn3)C2c2ccc([N+](=O)[O-])cc2)cc1 (stereo not drawn)	8.83
CCOc1cc(/C=C2/C(=O)ON=C2C)ccc1OCc1ccccc1F	10.6
CCC(=O)OC1(C)C(=O)C=C2C=C(C3CC3)OC=C2C1=O (stereo not drawn)	12.5
O=C(O)Cn1c(=O)c2c(c3ccccc31)CCC2	11.9
Cc1cc(C)c2sc(N(CCCN(C)C)C(=O)c3ccc(S(=O)(=O)N(C)C4CCCCC4)cc3)nc2c1.Cl	-81.4
COc1ccccc1NC(=O)CSc1nc2nc(C)cc(C)c2c(=O)[nH]1	4.82
Cc1ccc(C)c(CN2CCC(CNC(=O)Nc3ccc(C)c(C)c3)CC2)c1	-74.3
Cn1c(=O)cc(OCC(=O)NCCCN2CCN(c3cccc(Cl)c3)CC2)c2ccccc21	-50.8

Compound	hERG current change (%, negative = inhibition) at 10uM [%]
COc1ccc2cc1Oc1ccc(cc1)CC1c3c(cc(OC)c4c3Oc3cc5c(cc3O4)CCNC5C2)CCN1C (stereo not drawn)	0.681
Cn1c(=O)c2ncn(CC(=O)N=Nc3c(O)[nH]c4ccccc34)c2n(C)c1=O	20.7
O=C(COc1ccc(F)cc1)c1ccc2c(c1)CCCC2	-5.65
CCOC(=O)C1CCCN(CC(=O)Nc2c(C(=O)OC)[nH]c3ccc(C)cc23)C1 (stereo not drawn)	-36.1
COc1ccc(C(=O)N2CCC(C(=O)Nc3ccccc3OC)CC2)cc1	-34.6
COc1cc(Br)cc(CN2CCN(C=O)CC2)c1O	-2.6
Cc1ccc(CN(C(=O)COc2ccc(C)c(C)c2)C2CCS(=O)(=O)C2)o1 (stereo not drawn)	-53.6
Cl.Cn1cccc1CNCCc1ccccc1	-1.74
O=C(NCC(=O)N1CCC2(CC1)NCCc1[nH]cnc12)c1ccc2ccccc2c1	11.7
CC(=C/c1ccccc1)/C=N/NC(=O)c1ccccn1	-30.3
CCOc1ccc(NC(=O)CSc2nnc(Cn3c(=O)sc4ccccc43)n2C)cc1	-4.3
CCc1ccc(NC(=O)c2ccc3c(=O)n4c(nc3c2)CCCCC4)cc1	-46.8
COc1ccc(-c2c(C)n([O-])c(C)c(-c3ccccc3)[n+]2=O)cc1OC	7.35
COc1ccc(N2CC(C(=O)NCc3nnnn3-c3ccc(C)c(C)c3)CC2=O)cc1 (stereo not drawn)	-19.6
O=C(NC1CCCCC1)C(c1ccc(F)cc1)N(C(=O)c1csnn1)C1CCCC1 (stereo not drawn)	-7.88
CCOC(=O)N1CCN(C(=O)c2cccc(NC3=NC4CS(=O)(=O)CC4S3)c2)CC1 (stereo not drawn)	4.31
CC1(C)OC(C)(C)/C(=C/Nc2ccccc2)C1=O	10.2
COCCC(=O)N1CCC(Oc2ccc(C(=O)N3CCC(N(C)C)C3)cc2)CC1 (stereo not drawn)	20.7
N#CC1=C2SCN(Cc3ccccc3)CN2C(=O)CC1c1cccs1 (stereo not drawn)	6.44
Fc1ccc(NC(=S)Nc2ccccc2OC(F)F)cc1Cl	9.18
CCc1nnc(NC(=O)C2CCCN2C(=O)Nc2ccc(Cl)cc2)s1 (stereo not drawn)	1.86
CC1CCCN(C(=O)C2CCN(c3nc(-c4ccccc4)nc4c3CCC4)CC2)C1 (stereo not drawn)	-55.1

Compound	hERG current change (%, negative = inhibition) at 10uM [%]
O=C(NC1CCCCCCC1)C1CCN(S(=O)(=O)N2CCCC2)CC1	-2.62
Cc1ccc(N2CC(C(=O)Nc3ccc(S(=O)(=O)Nc4nccc(C)n4)cc3)CC2=O)cc1 (stereo not drawn)	3.17
Cc1cc(C)cc(OCC(=O)O/N=C(\N)c2ccccn2)c1	-6.54
CCOc1ccc(C2C(C#N)=C(N)SC(N)=C2C#N)cc1OCC	13.5
COc1ccc(C(=O)C2CCCN(Cc3ccon3)C2)cc1OC (stereo not drawn)	11.2
O=C1C2C3C=CC(C4CC34)C2C(=O)N1/N=C/c1ccc(-c2cccc([N+](=O)[O-])c2)o1 (stereo not drawn)	-14.1
CCN1CCN(c2ccc(S(=O)(=O)N3CCCCC3)cc2NC(=O)c2ccc([N+](=O)[O-])o2)CC1	-75.9
O=C(O)c1ccccc1OC(=O)C12CC3CC(CC(C3)C1)C2	18.1
O=C(CC1SC(N2CCCCC2)=NC1=O)Nc1ccc(C(=O)O)cc1 (stereo not drawn)	22.1
COc1cccc(CNC(=O)CCC2CCCN(Cc3cc4ccccc4o3)C2)c1 (stereo not drawn)	-75.6
O=C(COC(=O)Cc1ccccc1)Nc1cc(S(=O)(=O)N2CCCCC2)ccc1Cl	-81.8
COc1ccc(OC)c(N(CC(=O)NC2CC3CCC2C3)S(=O)(=O)c2ccccc2)c1 (stereo not drawn)	-59.7
Cc1ccc(NC(=O)CCS(=O)(=O)c2cc3c(cc2Cl)NC(=O)CO3)cc1	-17.4
COc1ccc(-c2noc(CN(C(=O)c3c(-c4ccccc4Cl)noc3C)C(C)C)n2)cc1	14.8
CN(C)CCNC(=O)c1ccc2c(=O)n(Cc3ccc(Cl)cc3)c(=S)[nH]c2c1	-27.8
CCCCN1C(=O)/C(=C/c2ccc(N3CCCCCC3)cc2)C(=O)NC1=S	-22.9
CN(/N=C/c1ccncc1)c1cnc2ccccc2n1	19.3
CCOC(=O)C1(C)NC(c2ccco2)C2C(=O)N(C)C(=O)C21 (stereo not drawn)	13.6
COc1ccc(CN2C3CCCC2CC(NC(=O)c2cccc(F)c2)C3)cc1 (stereo not drawn)	-82
COc1ccc(CCn2c(=N)c(C(=O)NCC3CCCO3)cc3c(=O)n4cccc(C)c4nc32)cc1OC (stereo not drawn)	-80.9
O=C(NCc1cccs1)c1cc2c(s1)CS(=O)(=O)C2	-0.732
